Measurements reported in PubChem BioAssay AID1159580 (chemical genetic matrix, 2015).
Several values for one entry are separate records, joined by “and”; a condition that tells them apart may be missing. Identical values can stand only once. Hit rate of the full screen: of about 5,500 compounds, about 2,000 (36%) were called active. Another 18% or so got no clear call; they are omitted. Cut-off read from the data, not from the text of the source: active = normalized growth mostly below about 0.91 (no sharp cut-off); inconclusive = no clear call, values can overlap the other calls; inactive = mostly above about 0.92. The list shows a part of the results.

Assay: chemical genetic growth profiling, strain panel (AID 1159580);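 note: tested at 20 µM; growth read once vehicle control cultures reached saturation at 30 °C; 1 = growth at the plate median or of vehicle wells; lower values mean less growth of the strain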
Settings: S. cerevisiae deletion strains, growth OD

Measured: normalized growth

CN(C)CC[C@H](c1ccc(Cl)cc1)c1ccccn1
inactive: locus YAL013W, strain DEP1, active compounds read low 0.997 | locus YAL021C, strain ccr4, active compounds read low 0.99 | locus YAL026C, strain drs2, active compounds read low 1.01 | locus YAL030W, strain snc1, active compounds read low 1 | locus YBL061C, strain skt5, active compounds read low 1.01 | locus YBR009C, strain hhf1, active compounds read low 1.01 | locus YBR021W, strain FUR4, active compounds read low 0.995 | locus YBR023C, strain chs3, active compounds read low 0.996 | locus YBR171W, strain sec66, active compounds read low 0.998 | locus YBR229C, strain ROT2, active compounds read low 1 | locus YBR231C, strain swc5, active compounds read low 0.989 | locus YBR279W, strain paf1, active compounds read low 1.01 | locus YCL011C, strain gbp2, active compounds read low 0.993 | locus YCL016C, strain dcc1, active compounds read low 1.02 | locus YCL029C, strain bik1, active compounds read low 1 | locus YCL061C, strain MRC1, active compounds read low 1 | locus YCL069W, strain vba3, active compounds read low 1 | locus YCR088W, strain abp1, active compounds read low 0.989 | locus YDL005C, strain med2, active compounds read low 0.992 | locus YDL035C, strain GPR1, active compounds read low 1.02 | locus YDL040C, strain nat1, active compounds read low 1.01 | locus YDL074C, strain BRE1, active compounds read low 1.01 | locus YDL101C, strain DUN1, active compounds read low 0.998 | locus YDL134C, strain PPH21, active compounds read low 0.996 | locus YDL185W, strain tfp1, active compounds read low 0.985 | locus YDL192W, strain arf1, active compounds read low 1 | locus YDR001C, strain nth1, active compounds read low 0.999 | locus YDR069C, strain doa4, active compounds read low 1.01 | locus YDR101C, strain arx1, active compounds read low 0.998 | locus YDR137W, strain rgp1, active compounds read low 1.03 | locus YDR150W, strain NUM1, active compounds read low 1.01 | locus YDR159W, strain sac3, active compounds read low 1 | locus YDR162C, strain NBP2, active compounds read low 1.01 | locus YDR195W, strain ref2 1.01 | locus YDR297W, strain sur2, active compounds read low 1.01 | locus YDR318W, strain mcm21, active compounds read low 0.985 | locus YDR334W, strain swr1, active compounds read low 1 | locus YDR335W, strain msn5, active compounds read low 1 | locus YDR388W, active compounds read low 0.991 | locus YDR392W, strain spt3, active compounds read low 1.01 | locus YDR502C, strain sam2, active compounds read low 1.01 | locus YEL003W, strain gim4, active compounds read low 1.01 | locus YEL037C, strain rad23, active compounds read low 0.992 | locus YEL061C, strain CIN8 (second series), active compounds read low 1 | locus YEL061C, strain CIN8, active compounds read low 1 | locus YER015W, strain faa2, active compounds read low 1.01 | locus YER016W, strain bim1, active compounds read low 0.99 | locus YER110C, active compounds read low 0.98 | locus YER111C, strain swi4, active compounds read low 0.994 | locus YER155C, strain BEM2 (second series), active compounds read low 1.01 | locus YER155C, strain BEM2, active compounds read low 1 | locus YER167W, strain BCK2, active compounds read low 1.01 | locus YFR010W, strain ubp6, active compounds read low 0.991 | locus YGL078C, strain dbp3, active compounds read low 1 | locus YGL086W, strain mad1, active compounds read low 1.01 | locus YGL167C, strain pmr1, active compounds read low 0.985 | locus YGL173C, strain kem1, active compounds read low 0.998 | locus YGL227W, strain vid30, active compounds read low 1.01 | locus YGL240W, strain doc1, active compounds read low 1.01 | locus YGL248W, strain PDE1, active compounds read low 0.997 | locus YGL253W, strain hxk2, active compounds read low 1.01 | locus YGR078C, strain PAC10, active compounds read low 1.01 | locus YGR135W, strain pre9, active compounds read low 1 | locus YGR229C, strain SMI1, active compounds read low 1.01 | locus YGR252W, strain gcn5, active compounds read low 0.959 | locus YHR013C, strain ard1, active compounds read low 1.01 | locus YHR027C, strain rpn1, active compounds read low 0.998 | locus YHR030C, strain SLT2, active compounds read low 1 and 0.993 | locus YHR079C, strain IRE1 (second series), active compounds read low 0.993 | locus YHR079C, strain IRE1, active compounds read low 1 | locus YHR094C, strain hxt1, active compounds read low 0.99 | locus YHR129C, strain ARP1, active compounds read low 0.999 | locus YHR142W, strain chs7, active compounds read low 1.02 | locus YHR200W, strain rpn10, active compounds read low 0.992 | locus YIL066C, strain RNR3, active compounds read low 1.01 | locus YIL073C, strain SPO22, active compounds read low 0.992 | locus YIL125W, strain kgd1, active compounds read low 0.999 | locus YIR030C, strain dcg1, active compounds read low 0.991 | locus YJL092W, strain hpr5, active compounds read low 1.01 | locus YJL095W, strain BCK1 (second series), active compounds read low 0.997 | locus YJL095W, strain BCK1, active compounds read low 1 | locus YJL115W, strain asf1, active compounds read low 1.01 | locus YJL129C, strain trk1, active compounds read low 1.01 | locus YJL134W, strain LCB3, active compounds read low 1.01 | locus YJL154C, strain vps35, active compounds read low 1.01 | locus YJL164C, strain tpk1, active compounds read low 0.992 | locus YJL166W, strain qcr8, active compounds read low 0.985 | locus YJL168C, strain set2, active compounds read low 0.993 | locus YJL187C, strain SWE1 (second series), active compounds read low 1.01 | locus YJL187C, strain SWE1, active compounds read low 1.01 | locus YJR043C, strain POL32, active compounds read low 0.984 | locus YJR066W, strain TOR1, active compounds read low 0.993
